Reference: the supplement of paper PMC11732987, “Enantioselective OTUD7B fragment discovery through chemoproteomics screening and high-throughput optimisation” (Communications Chemistry, 2025)
Unmarked numbers belong to inactive results.

Tests used:
Assay in all cases: log2 ratio of Biotin-Ahx-Ub-VS probe labelling (fragment/DMSO); higher = less target engagement (more negative = stronger competition), active = hit call of the paper (q ≤ 0.05, log2 ratio ≤ -1)
Conditions in all cases: compound concentration: 200 uM; treatment time: 3 h
USP19 = target: T1, USP19 (UniProt O94966)
T1 sequence (whole entry): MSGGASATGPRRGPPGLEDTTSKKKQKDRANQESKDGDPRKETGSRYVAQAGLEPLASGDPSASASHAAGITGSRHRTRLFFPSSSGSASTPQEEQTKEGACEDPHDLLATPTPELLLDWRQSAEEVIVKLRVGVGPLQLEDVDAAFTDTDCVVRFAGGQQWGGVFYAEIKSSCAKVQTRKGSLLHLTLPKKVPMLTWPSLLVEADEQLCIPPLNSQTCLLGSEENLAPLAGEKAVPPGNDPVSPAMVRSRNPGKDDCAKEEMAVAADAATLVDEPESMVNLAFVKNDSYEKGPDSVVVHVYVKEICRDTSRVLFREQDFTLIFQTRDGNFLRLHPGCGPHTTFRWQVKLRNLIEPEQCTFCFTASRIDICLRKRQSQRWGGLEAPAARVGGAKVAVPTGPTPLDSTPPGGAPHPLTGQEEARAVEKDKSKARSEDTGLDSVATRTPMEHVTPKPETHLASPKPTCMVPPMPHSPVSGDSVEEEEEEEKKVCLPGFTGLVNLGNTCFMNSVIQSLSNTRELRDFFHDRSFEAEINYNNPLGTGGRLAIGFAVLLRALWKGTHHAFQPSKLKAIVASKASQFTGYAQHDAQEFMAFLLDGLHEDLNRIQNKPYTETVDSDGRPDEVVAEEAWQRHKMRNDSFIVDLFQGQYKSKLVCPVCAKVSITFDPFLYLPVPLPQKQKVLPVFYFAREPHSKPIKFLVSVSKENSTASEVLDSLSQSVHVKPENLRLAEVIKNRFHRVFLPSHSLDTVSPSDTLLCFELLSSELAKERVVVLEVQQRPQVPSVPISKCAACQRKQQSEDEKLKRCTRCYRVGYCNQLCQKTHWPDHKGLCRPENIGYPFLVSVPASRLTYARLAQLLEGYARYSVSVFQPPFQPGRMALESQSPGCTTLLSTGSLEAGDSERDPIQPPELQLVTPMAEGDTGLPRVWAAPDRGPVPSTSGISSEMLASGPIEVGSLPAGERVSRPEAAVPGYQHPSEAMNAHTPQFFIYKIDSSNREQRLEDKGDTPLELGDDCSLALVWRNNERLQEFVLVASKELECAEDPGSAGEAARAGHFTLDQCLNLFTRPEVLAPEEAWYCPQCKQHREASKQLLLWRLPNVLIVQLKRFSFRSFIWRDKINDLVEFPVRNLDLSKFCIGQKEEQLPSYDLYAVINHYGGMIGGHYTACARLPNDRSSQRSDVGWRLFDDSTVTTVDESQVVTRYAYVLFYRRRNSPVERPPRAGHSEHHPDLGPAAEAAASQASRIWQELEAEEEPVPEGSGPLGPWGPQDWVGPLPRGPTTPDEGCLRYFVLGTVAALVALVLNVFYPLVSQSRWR
Summary of the method: (§1)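 Each value is an average log2 ratio of fragment to vehicle, tested by unpaired t-test. The underlying Spectronaut label-free quantities were global-median-normalised, and only proteins with ≥2 unique peptides were included. Triplicate HEK293T lysate samples (495 µg) were exposed to fragment at 200 µM or vehicle for 3 h, then to Biotin-Ahx-Ub-VS at 0.5 µM final for 1 h, before NeutrAvidin enrichment of labelled DUBs, LysC and trypsin digestion, and diaPASEF LC-MS/MS.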

USP22 = target: T2, USP22 (UniProt Q9UPT9)
T2 sequence (whole entry): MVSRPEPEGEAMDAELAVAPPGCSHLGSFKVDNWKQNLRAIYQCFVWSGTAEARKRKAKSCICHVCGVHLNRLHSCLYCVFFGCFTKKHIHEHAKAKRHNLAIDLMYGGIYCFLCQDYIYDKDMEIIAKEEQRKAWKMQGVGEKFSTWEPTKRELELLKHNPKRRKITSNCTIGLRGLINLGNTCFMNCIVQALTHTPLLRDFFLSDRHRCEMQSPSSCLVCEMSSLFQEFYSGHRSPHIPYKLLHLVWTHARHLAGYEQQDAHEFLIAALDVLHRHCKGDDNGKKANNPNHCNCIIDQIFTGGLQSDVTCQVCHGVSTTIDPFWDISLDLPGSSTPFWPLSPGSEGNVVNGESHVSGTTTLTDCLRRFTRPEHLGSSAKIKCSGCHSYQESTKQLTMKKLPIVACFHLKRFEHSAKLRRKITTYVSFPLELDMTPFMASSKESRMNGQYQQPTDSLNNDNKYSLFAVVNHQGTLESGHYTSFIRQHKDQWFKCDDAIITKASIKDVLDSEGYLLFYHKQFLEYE
Summary of the method: as §1

USP24 = USP24 (UniProt Q9UPU5)
USP24, sequence (Q9UPU5 whole entry): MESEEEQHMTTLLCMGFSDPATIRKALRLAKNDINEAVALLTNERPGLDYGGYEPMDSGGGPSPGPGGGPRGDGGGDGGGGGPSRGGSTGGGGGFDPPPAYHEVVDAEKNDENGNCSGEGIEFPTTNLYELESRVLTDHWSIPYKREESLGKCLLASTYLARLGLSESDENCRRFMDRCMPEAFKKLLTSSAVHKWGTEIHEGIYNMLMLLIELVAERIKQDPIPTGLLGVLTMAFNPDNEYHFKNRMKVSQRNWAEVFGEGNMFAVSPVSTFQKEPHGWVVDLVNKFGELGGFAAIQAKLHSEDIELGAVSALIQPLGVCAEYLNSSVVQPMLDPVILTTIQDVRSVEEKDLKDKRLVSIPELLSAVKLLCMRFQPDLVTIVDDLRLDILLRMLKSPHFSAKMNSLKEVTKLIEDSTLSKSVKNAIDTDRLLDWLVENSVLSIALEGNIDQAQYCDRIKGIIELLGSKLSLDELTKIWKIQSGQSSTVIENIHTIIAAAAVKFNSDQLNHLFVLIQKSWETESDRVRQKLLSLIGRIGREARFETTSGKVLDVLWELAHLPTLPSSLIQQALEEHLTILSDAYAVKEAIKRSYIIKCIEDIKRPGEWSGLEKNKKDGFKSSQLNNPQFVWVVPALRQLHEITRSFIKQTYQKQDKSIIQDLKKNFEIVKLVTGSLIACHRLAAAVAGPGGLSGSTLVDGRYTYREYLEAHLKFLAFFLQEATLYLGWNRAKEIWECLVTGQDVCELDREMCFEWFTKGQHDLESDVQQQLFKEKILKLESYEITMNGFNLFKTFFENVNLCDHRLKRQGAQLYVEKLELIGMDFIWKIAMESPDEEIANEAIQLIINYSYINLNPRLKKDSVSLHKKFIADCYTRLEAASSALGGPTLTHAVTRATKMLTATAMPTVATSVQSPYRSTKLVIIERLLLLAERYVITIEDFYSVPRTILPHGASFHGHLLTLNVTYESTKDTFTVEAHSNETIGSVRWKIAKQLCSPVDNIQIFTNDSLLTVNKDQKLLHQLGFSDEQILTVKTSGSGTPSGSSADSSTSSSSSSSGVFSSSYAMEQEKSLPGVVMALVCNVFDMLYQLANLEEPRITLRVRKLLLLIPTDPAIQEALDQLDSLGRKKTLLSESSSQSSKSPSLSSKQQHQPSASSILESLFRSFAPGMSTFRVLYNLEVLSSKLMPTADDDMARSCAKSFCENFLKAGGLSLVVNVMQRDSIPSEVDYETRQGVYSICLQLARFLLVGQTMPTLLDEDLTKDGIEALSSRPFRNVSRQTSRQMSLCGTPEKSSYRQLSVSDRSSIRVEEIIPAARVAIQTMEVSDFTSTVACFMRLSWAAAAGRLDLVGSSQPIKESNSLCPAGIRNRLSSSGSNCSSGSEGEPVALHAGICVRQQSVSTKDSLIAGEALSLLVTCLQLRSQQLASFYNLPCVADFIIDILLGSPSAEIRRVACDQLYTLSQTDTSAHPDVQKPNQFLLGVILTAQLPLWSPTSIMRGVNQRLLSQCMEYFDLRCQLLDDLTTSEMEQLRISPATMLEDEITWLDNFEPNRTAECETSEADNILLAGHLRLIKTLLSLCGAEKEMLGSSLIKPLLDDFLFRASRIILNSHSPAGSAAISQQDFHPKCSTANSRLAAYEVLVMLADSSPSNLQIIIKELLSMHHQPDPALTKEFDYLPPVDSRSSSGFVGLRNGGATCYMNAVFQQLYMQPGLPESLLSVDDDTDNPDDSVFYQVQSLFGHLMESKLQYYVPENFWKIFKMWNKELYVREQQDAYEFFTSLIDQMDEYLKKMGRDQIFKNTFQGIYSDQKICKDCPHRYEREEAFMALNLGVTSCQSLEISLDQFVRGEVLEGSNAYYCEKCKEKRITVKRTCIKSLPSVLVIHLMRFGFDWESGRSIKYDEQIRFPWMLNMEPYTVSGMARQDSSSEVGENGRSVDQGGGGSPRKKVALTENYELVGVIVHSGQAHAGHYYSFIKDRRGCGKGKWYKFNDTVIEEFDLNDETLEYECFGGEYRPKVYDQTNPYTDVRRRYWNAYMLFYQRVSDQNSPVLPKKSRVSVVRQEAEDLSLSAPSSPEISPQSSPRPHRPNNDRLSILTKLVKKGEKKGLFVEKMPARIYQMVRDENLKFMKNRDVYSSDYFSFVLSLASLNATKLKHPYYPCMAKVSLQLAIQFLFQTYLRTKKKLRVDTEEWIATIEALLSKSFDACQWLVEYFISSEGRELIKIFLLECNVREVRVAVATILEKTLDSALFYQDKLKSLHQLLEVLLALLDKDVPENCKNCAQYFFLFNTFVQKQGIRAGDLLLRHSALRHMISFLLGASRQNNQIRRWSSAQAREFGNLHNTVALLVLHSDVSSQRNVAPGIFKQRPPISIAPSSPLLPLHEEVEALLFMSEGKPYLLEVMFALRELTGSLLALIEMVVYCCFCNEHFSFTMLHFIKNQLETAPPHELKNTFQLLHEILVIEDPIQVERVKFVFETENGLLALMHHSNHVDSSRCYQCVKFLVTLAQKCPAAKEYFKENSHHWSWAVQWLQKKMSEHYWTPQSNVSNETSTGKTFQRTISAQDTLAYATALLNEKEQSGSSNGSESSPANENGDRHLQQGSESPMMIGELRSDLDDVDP
Summary of the method: as §1

USP25 = target: T3, USP25 (UniProt Q9UHP3)
T3 sequence (whole entry): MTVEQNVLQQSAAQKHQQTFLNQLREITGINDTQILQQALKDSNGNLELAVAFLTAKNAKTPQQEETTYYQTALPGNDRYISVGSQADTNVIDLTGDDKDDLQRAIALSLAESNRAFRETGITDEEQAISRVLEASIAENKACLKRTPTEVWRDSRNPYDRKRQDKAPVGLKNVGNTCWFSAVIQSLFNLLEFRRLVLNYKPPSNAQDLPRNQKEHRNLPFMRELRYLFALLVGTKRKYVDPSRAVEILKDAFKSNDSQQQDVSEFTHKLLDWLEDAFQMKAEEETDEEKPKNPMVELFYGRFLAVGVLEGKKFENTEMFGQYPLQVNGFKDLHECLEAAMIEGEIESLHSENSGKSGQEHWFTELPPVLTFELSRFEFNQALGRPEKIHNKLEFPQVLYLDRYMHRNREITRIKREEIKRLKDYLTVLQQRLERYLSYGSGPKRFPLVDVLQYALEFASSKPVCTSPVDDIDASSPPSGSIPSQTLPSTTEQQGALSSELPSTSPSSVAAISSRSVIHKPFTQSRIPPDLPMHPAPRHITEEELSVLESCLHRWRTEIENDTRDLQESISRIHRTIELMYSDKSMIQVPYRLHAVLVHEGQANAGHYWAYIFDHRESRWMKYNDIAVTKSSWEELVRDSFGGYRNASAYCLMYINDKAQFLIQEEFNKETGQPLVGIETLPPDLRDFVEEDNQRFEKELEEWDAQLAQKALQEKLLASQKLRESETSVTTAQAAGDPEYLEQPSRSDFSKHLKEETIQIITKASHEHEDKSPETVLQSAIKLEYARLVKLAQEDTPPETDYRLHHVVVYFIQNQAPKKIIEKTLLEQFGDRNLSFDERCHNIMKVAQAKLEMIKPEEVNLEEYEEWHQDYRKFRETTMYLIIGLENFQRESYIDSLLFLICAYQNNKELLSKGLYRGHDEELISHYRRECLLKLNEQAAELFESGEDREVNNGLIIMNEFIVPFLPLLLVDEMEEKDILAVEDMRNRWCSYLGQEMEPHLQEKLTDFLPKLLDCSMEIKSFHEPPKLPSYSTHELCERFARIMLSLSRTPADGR
Summary of the method: as §1

USP28 = target: T4, USP28 (UniProt Q96RU2)
T4 sequence (whole entry): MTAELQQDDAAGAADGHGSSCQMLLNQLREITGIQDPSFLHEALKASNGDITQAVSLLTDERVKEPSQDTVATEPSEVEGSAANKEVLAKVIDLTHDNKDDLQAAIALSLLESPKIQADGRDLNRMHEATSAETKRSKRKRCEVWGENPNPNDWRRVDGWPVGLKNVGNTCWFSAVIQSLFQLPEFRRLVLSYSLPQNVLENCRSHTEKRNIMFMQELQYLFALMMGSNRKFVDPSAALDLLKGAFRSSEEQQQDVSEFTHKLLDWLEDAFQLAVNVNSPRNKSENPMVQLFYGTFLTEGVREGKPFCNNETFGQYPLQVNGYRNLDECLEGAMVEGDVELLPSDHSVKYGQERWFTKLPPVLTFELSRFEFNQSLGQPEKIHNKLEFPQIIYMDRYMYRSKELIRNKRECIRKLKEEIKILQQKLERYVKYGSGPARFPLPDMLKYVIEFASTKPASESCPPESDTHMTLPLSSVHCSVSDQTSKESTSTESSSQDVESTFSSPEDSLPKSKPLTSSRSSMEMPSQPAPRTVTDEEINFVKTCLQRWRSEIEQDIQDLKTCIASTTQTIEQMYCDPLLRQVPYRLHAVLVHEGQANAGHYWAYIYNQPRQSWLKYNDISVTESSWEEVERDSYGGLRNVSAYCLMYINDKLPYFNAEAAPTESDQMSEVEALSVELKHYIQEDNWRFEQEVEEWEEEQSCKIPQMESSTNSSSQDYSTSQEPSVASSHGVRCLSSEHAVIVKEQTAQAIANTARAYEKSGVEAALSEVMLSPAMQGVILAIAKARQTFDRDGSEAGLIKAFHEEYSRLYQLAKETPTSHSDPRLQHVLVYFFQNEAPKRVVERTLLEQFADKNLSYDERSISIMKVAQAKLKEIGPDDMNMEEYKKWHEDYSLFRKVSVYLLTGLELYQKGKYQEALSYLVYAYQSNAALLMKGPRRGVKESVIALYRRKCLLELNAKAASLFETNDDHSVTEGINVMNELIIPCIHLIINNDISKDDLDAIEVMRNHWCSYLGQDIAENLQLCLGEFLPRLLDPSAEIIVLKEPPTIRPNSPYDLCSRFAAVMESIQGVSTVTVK
Summary of the method: as §1

With `Cl.O=C(CCl)N1CCn2ncc(O)c2C1` the “log2 ratio of Biotin-Ahx-Ub-VS probe labelling” value (“log2 ratio” for short) (USP19) was -0.754, the “log2 ratio” value (USP22) was -0.609 and the “log2 ratio” value (USP24) was -1.05 (active). For the same compound, the “log2 ratio” value (USP25) was -0.877 and the “log2 ratio” value (USP28) was -1.17 (active).
